# Inconclusive results are not listed. The source made the active and inactive calls. The calls were made as follows, unless noted: active = hit-call score of the fitted dose curve at least 0.9, where 1 is the maximum; inactive = score below 0.9.
# Assays:
# [1] = CCTE_Shafer_MEA_dev_firing_rate_mean: CCTE's Neural Network Formation Assay for Mean Firing Rate, Shafer Lab (AID 2284031);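 also: curve fitted for loss of firing so AC50 reflects decreased mean firing rate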
# Summary of the method: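 Steps: seed rat cortical cells (1.5 x 10^5/well) with laminin on PEI-coated MEA; dose day 0; record DIV 5/7/9/12, full media and compound exchange after DIV 5 and 9 recordings; compute well-mean firing rate AUC.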
# [2] = CCTE_Shafer_MEA_dev_per_burst_spike_percent: CCTE's Neural Network Formation Assay for Percent of Spikes in a Burst, Shafer Lab (AID 2284032);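 also: fitted as a decrease in burst spike percentage below DMSO baseline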
# Summary of the method: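 Value is trapezoidal AUC over recordings on days 5, 7, 9 and 12 of the well-mean fraction of spikes falling in single-electrode bursts; rat cortical cultures exposed continuously from plating, treatment renewed DIV 5 and 9, fitted downward against DMSO.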
# [3] = CCTE_Shafer_MEA_dev_active_electrodes_number: CCTE's Neural Network Formation Assay for Number of Active Electrodes, Shafer Lab (AID 2284040; active = hit-call score of the fitted dose curve at least 0.9, where 1 is the maximum;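 also: potency for loss of active electrodes versus DMSO so lower counts are hits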)
# Summary of the method: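 Counts electrodes per well firing at least 5 spikes/min, recorded on days 5, 7, 9 and 12 in rat cortical cultures dosed continuously from plating (treatment refreshed DIV 5, 9). Value is the area under the curve over recordings, fitted downward relative to DMSO.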
# [4] = CCTE_Shafer_MEA_dev_burst_rate: CCTE's Neural Network Formation Assay for Burst Rate, Shafer Lab (AID 2284042);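 also: potency for loss of burst rate below DMSO control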
# Summary of the method: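 Rat primary cortical cultures on PEI/laminin MEA; compound from plating, re-dosed at DIV 5, 9 media change. Single-electrode bursts/recording length, well mean of active electrodes; AUC over DIV 5–12 recordings; loss-of-signal vs DMSO.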
# [5] = CCTE_Shafer_MEA_dev_bursting_electrodes_number: CCTE's Neural Network Formation Assay for Number of Bursting Electrodes, Shafer Lab (AID 2284043; active = hit-call score of the fitted dose curve at least 0.9, where 1 is the maximum;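 also: potency is for loss of bursting electrodes relative to DMSO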)
# Summary of the method: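 Number of electrodes reaching ≥1 burst every 2 min was recorded at DIV 5, 7, 9 and 12 and collapsed as trapezoidal area under the curve. Cultures were rat cortical neurons on MEA plates, dosed continuously from plating with medium and treatment refreshed on DIV 5 and 9.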
# [6] = CCTE_Shafer_MEA_dev_per_burst_interspike_interval: CCTE's Neural Network Formation Assay for Burst Interspike Interval, Shafer Lab (AID 2284044);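 also: potency for a decrease of within-burst interspike interval below DMSO level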
# Summary of the method: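 Spontaneous activity of maturing rat cortical networks is recorded on DIV 5, 7, 9 and 12 under chronic compound exposure beginning at plating. Endpoint: burst interspike interval well-mean, collapsed into trapezoidal AUC and fitted in the negative direction relative to DMSO.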
# [7] = CCTE_Shafer_MEA_dev_burst_duration_mean: CCTE's Neural Network Formation Assay for Mean Burst Duration, Shafer Lab (AID 2284045);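 also: curve fitted for loss meaning shorter burst duration than DMSO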
# Summary of the method: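 Mean single-electrode burst duration (first to last spike), averaged over bursting electrodes per well, then integrated as area-under-curve across recordings at days 5, 7, 9 and 12. Rat cortical cultures on MEAs, compound present from plating, refreshed at feeds.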
# [8] = CCTE_Shafer_MEA_dev_interburst_interval_mean: CCTE's Neural Network Formation Assay for Mean Interburst Interval, Shafer Lab (AID 2284046);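 also: well-mean interburst interval of bursting electrodes as AUC over four recording days; curve fitted for decrease in interburst interval relative to DMSO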
# Summary of the method: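 Rat cortical neurons, 1.5 x 10^5 cells/well, 48-well MEA; compound from day 0 through DIV 12, media and treatment renewed DIV 5/9. Recordings DIV 5, 7, 9, 12; well-mean interburst interval → trapezoidal AUC, loss direction vs DMSO.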
# [9] = CCTE_Shafer_MEA_dev_inter_network_spike_interval_mean: CCTE's Neural Network Formation Assay for Mean Inter-network Spike Interval, Shafer Lab (AID 2284047)
# Summary of the method: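 Primary rat cortical neurons on PEI-coated 48-well MEAs (16 electrodes/well) were exposed from plating day 0 to DIV 12, with dosing renewed at DIV 5 and 9. Recordings at DIV 5, 7, 9, 12 were collapsed by trapezoidal AUC, loss-of-signal fit vs DMSO.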
# [10] = CCTE_Shafer_MEA_dev_network_spike_peak: CCTE's Neural Network Formation Assay for Mean Number of Electrodes in Network Spike, Shafer Lab (AID 2284049);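 also: fitted for loss of signal meaning fewer electrodes in network spikes than DMSO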
# Summary of the method: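 Rat cortical primary culture, 1.5 x 10^5 cells/well, 48-well MEA (16 electrodes/well). Dosing day 0 through DIV 12, full media/compound exchange DIV 5, 9. AxIS adaptive spike detection; AUC over days 5/7/9/12; loss-of-signal vs DMSO.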
# [11] = CCTE_Shafer_MEA_dev_spike_duration_mean: CCTE's Neural Network Formation Assay for Mean Spike Duration, Shafer Lab (AID 2284051);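 also: mean network spike duration pooled as area under curve over DIV 5 to 12 recordings; potency for a decrease in mean network spike duration versus DMSO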
# Summary of the method: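 Rat cortical primary cultures, 48-well MEA (16 electrodes/well); compound from plating, renewed DIV 5, 9. Network spike duration (AxIS adaptive detector) recorded DIV 5/7/9/12, combined as trapezoidal AUC; loss direction vs DMSO.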
# [12] = CCTE_Shafer_MEA_dev_network_spike_duration_std: CCTE's Neural Network Formation Assay for Standard Deviation of Network Spike Duration, Shafer Lab (AID 2284052);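 also: hits are decreases in network spike duration SD versus DMSO vehicle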
# Summary of the method: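 Rat cortical cultures, 1.5 x 10^5 cells/well, exposed continuously from plating to DIV 12 with media/compound renewal at DIV 5, 9. Spontaneous activity recorded DIV 5/7/9/12, AxIS adaptive spike detector; AUC across days; negative direction vs DMSO.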
# [13] = CCTE_Shafer_MEA_dev_per_network_spike_spike_number_mean: CCTE's Neural Network Formation Assay for Mean Number of Spikes in a Network Spike, Shafer Lab (AID 2284053);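 also: fitted as decrease in spikes per network spike relative to DMSO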
# Summary of the method: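 Rat cortical primary cultures on 48-well MEA; compound from day 0, re-dosed with full media change DIV 5, 9. Recorded DIV 5, 7, 9, 12; spikes in 0.05 s window at network-spike peak ÷ total network spikes; AUC; loss vs DMSO.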
# [14] = CCTE_Shafer_MEA_dev_per_network_spike_spike_percent: CCTE's Neural Network Formation Assay for Percent of Spikes in a Network Spike, Shafer Lab (AID 2284054)
# Summary of the method: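 Metric: fraction of spikes falling in a 0.05 s window at network-spike peaks. Recordings were made on days 5, 7, 9 and 12 and collapsed by trapezoidal AUC. Cultures were rat cortical neurons on MEA plates, dosed continuously from plating, re-dosed at media changes.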
# [15] = CCTE_Shafer_MEA_dev_LDH: CCTE's Lactate Dehydrogenase Assay for Cytotoxicity in the Neural Network Formation Assay, Shafer Lab (AID 2284068; active = hit-call score of the fitted dose curve at least 0.9, where 1 is the maximum;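 also: exposure for twelve days from plating with re-dosing on DIV 5 and 9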)
# Summary of the method: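 Rat cortical primary neurons, MEA culture; dosing day 0–12, full medium plus compound exchange DIV 5, 9. Read-out: LDH enzyme activity, spectrophotometric. DMSO = negative control/baseline; signal loss → cytotoxicity.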
# [16] = CCTE_Shafer_MEA_dev_AB: CCTE's Alamar Blue Assay for Cytotoxicity in the Neural Network Formation Assay, Shafer Lab (AID 2284083; active = hit-call score of the fitted dose curve at least 0.9, where 1 is the maximum;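 also: resazurin reduction fluorescence as viability of cultured neurons; twelve days of exposure from plating with re-dosing on DIV 5 and 9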)
# Summary of the method: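 Rat cortical primary cultures, 1.5 x 10^5 cells/well on MEA; continuous compound exposure over 12 days of network development, re-dosed with full medium change DIV 5 and 9. Alamar Blue fluorescence; loss of signal = cytotoxicity vs DMSO baseline.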
# [17] = CCTE_Shafer_MEA_dev_mutual_information_norm: CCTE's Neural Network Formation Assay for Mutual Information Normalization, Shafer Lab (AID 2284091);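 also: mutual information between electrodes summarised as area under curve across four recording days; potency is for a decrease in mutual information relative to DMSO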
# Summary of the method: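 Shared information across electrodes, tracked on days 5, 7, 9 and 12 of network development and collapsed as trapezoidal area under the curve. Rat cortical cultures were treated continuously from plating, with treatment renewed at feeds on DIV 5 and 9; DMSO baseline, negative-direction fit.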
# [18] = CCTE_Shafer_MEA_dev_correlation_coefficient_mean: CCTE's Neural Network Formation Assay for Mean Correlation Coefficient, Shafer Lab (AID 2284093);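 also: well mean pairwise spike train correlation integrated as AUC over recording days 5 to 12; potency fitted for loss of correlation relative to DMSO vehicle wells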
# Summary of the method: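 Rat cortical cultures, 1.5 x 10^5 cells/well, dosed from day 0 for 12 days. Spontaneous spikes recorded DIV 5/7/9/12; electrode-pair correlation coefficients averaged, AUC taken. Fit in loss direction vs DMSO.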
# [19] = UKN2_HCS_IMR90_neural_migration: University of Konstanz (UKN) Leist Lab Neural Crest Cell Migration Assay in human induced IMR90 Pluripotent Stem Cells (UKN2) (AID 2284204); conditions: actives raise or lower the signal
# Summary of the method: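 High-content imaging of calcein-AM and Hoechst stained cells quantifies migration into a stopper-defined gap after 24 h compound exposure. Neural crest cells from IMR90 iPSC migrated 24 h in EGF/FGF N2-S medium before dosing; DMSO baseline.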
# [20] = IUF_NPC1b_proliferation_BrdU_72hr: Leibniz Research Institute for Environmental Medicine (IUF) 72-hour Neural Progenitor Cell Bromodeoxyuridine (BrdU) Proliferation Assay (NPC1b) (AID 2284207)
# Summary of the method: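 Human fetal cortex-derived (GW 16-19) neural progenitor spheres, 0.25-0.35 mm, one per well in EGF/FGF proliferation medium, exposed to compound for 72 h at 37C, pH 7.2-7.6. BrdU incorporation over the final 16 h read by luminescence ELISA, relative to DMSO.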
# [21] = IUF_NPC1a_proliferation_area_72hr: Leibniz Research Institute for Environmental Medicine (IUF) 72-hour Neural Progenitor Cell Proliferation Area Assay (NPC1a) (AID 2284208)
# Summary of the method: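 Measured in 3D suspension: each well held one primary hNPC sphere grown with EGF and FGF at pH 7.2-7.6. Compound stayed on for 72 h, then area was imaged; spheres lacking growth factors defined reduced proliferation.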
# [22] = IUF_NPC1_viability_72hr: Viability Assessment at 72 hours in the Leibniz Research Institute for Environmental Medicine (IUF) Neural Progenitor Cell Proliferation Assay (NPC1) (AID 2284209)
# Summary of the method: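 Spheres of primary human neural progenitors were plated singly in proliferation medium and treated for 72 h. Mitochondrial reduction of resazurin was then measured by fluorescence and analysed against DMSO controls.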
# [23] = CCTE_Mundy_HCI_Cortical_Synap_Neur_Matur_NeuriteSpotCountPerNeuriteLength: CCTE's Synaptogenesis and Neurite Maturation Assay in rat cortical cells for Neurite Spot Count per Neurite Length, Mundy Lab (AID 2284210)
# Summary of the method: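 Synaptophysin spots per unit neurite length, measured by automated imaging of MAP2/synaptophysin/Hoechst-stained neurons. Cultures from rat cortex received chemical at DIV 7 with media change through DIV 12; glial growth arrested by AraC at DIV 5; DMSO baseline.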
# [24] = CCTE_Mundy_HCI_Cortical_Synap_Neur_Matur_BPCount: CCTE's Synaptogenesis and Neurite Maturation Assay in rat cortical cells for Branch Point Count, Mundy Lab (AID 2284211)
# Summary of the method: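 HCI read-out of branch points from MAP2/synaptophysin/Hoechst immunofluorescence; rat cortical cultures, AraC DIV 5, dosing DIV 7, fixed DIV 12; fit in positive direction vs DMSO baseline.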
# [25] = CCTE_Mundy_HCI_Cortical_NOG_NeuriteCount: CCTE's Neurite Outgrowth Assay in rat cortical cells for Neurite Count, Mundy Lab (AID 2284212);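 also: cells fixed about two days after chemical exposure began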
# Summary of the method: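 Rat cortical primary cells; compound added 2 h post-plating, 1/10 dilution of working solution. Anti-betaIII-tubulin/AF488 ICC; ArrayScan neurite count vs DMSO.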
# [26] = CCTE_Mundy_HCI_Cortical_NOG_NeuriteLength: CCTE's Neurite Outgrowth Assay in rat cortical cells for Neurite Length, Mundy Lab (AID 2284213)
# Summary of the method: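 First, rat primary cortical cells were plated and, 2 h later, given test chemical as a 1/10 dilution. Finally, βIII-tubulin immunostaining enabled automated imaging of neurite length.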
structure (smiles),measurement,setting,value
CCOP(=O)(OCC)OC(Cl)C(Cl)(Cl)Cl (stereo unspecified),AC50,[1],1640 nM (active)
same,AC50,[2],1320 nM (active)
same,AC50,[3],2520 nM (active)
same,AC50,[4],945 nM (active)
same,AC50,[5],1100 nM (active)
same,AC50,[6],3480 nM (active)
same,AC50,[7],1220 nM (active)
same,AC50,[8],3570 nM (active)
same,outcome,[9],inactive
same,AC50,[10],2290 nM (active)
same,AC50,[11],1390 nM (active)
same,AC50,[12],602 nM (active)
same,AC50,[13],1920 nM (active)
same,AC50,[14],2250 nM (active)
same,AC50,[15],825 nM (active)
same,AC50,[16],2240 nM (active)
same,AC50,[17],797 nM (active)
same,AC50,[18],1130 nM (active)
same,outcome,[19],inactive
same,outcome,[20],inactive
same,outcome,[21],inactive
same,outcome,[22],inactive
same,AC50,[23],49600 nM (active)
same,AC50,[24],79500 nM (active)
same,outcome,[25],inactive
same,outcome,[26],inactive

# Reference: PubChem BioAssay (EPA / NIEHS)
